Screen size: about 76,000 compounds; about 1,200 (1.6%) were called active. A call without a number means that no potency is given here. Inconclusive results (about 4%) are left out. The sample holds actives, similar compounds and a random draw of the others, so the mix is not that of the screen. Calls follow the shape of the full dose curve.
Potency is read from the fitted curve at half-maximal effect.

The target in the assay is Atrial natriuretic peptide receptor 1 (Homo sapiens) (UniProt P16066). Nature of the assay: Natriuretic polypeptide receptor (hNpr1) antagonism - Primary qHTS. Also: nearly all actives have a fitted effect of over 60% in size. To be noted: HEK293 hNpr1 GloSensor cGMP, ANP-stimulated luminescence; series mostly up to 46.3 µM. In short, it runs like this: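 HEK293 cells stably expressing human Npr1 and cGMP GloSensor pGS-40F, loaded 2 h with 2% GloSensor reagent, given compound 30 min at room temperature. Luminescence read before and 20 min after 0.1 nM hNppA.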
Atrial natriuretic peptide receptor 1 (Homo sapiens), sequence (P16066 whole entry, looked up): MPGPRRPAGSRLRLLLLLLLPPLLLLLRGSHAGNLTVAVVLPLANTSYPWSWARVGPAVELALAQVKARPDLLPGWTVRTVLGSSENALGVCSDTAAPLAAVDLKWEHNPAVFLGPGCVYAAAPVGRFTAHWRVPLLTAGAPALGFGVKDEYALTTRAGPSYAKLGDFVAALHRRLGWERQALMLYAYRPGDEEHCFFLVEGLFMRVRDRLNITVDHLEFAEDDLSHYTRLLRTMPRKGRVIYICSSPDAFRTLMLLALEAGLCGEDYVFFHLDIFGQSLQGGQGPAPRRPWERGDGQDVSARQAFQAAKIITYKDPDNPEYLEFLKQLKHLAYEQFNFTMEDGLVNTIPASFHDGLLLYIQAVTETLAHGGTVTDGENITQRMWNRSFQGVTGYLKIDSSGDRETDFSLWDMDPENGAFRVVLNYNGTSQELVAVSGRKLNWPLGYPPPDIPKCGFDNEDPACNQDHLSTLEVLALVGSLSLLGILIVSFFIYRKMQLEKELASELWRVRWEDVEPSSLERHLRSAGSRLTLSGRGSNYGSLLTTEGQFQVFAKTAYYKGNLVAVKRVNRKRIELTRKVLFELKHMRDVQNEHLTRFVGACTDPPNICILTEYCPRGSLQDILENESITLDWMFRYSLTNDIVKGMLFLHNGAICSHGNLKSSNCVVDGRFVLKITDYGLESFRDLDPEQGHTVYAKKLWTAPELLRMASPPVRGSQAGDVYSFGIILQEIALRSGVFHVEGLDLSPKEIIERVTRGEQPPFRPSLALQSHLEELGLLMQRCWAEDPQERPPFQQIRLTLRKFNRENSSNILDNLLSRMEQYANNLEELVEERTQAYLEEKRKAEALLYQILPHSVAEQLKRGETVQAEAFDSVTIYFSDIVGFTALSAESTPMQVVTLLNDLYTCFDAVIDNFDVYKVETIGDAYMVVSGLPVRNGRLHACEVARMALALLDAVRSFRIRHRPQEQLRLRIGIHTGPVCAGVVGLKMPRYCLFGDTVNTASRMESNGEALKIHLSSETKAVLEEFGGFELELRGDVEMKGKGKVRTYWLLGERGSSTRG
For orientation: qHTS replaces the single test concentration by a dilution series.
With `CN(Cc1ccc(CCN)cc1)Cc1cccc(-n2cccn2)c1`, the Potency result was “inactive”. For `COc1ccccc1-c1[nH]nc2ncc(C(=O)N3CCN(Cc4ccccc4)CC3)nc12` the value was “inactive”; for `O=C(c1cccc(F)c1)N1CCCC(c2nccn2Cc2cscn2)C1` (stereo unspecified), “inactive”. As for `O=C(NC[C@H]1O[C@H](Cc2cc(-c3ccccc3)on2)CC[C@@H]1O)C1CCC1`, the entry is “inactive”; as for `O=C(Cc1ccc(Cl)cc1)N1CCc2c(nc3cc[nH]n3c2=O)C1`, “inactive”. As for `CC1=NS(=O)(=O)N(C)C=C1C(=O)OCc1nc(-c2ccccc2C)no1`, the entry is “inactive”; as for `CN(CCc1cn[nH]c1)c1ccc(-c2nc(-c3ccccc3F)no2)cn1`, 8.91 µM (active).

As to `CN(C)CCN(C)c1ccc(-c2nc(-c3ccccc3F)no2)cn1`, the Potency result was “inactive”. For `Cc1cc(NC(=O)c2ccc3c(c2)OCCN(CCC(F)(F)F)C3)ccc1F` the value was “inactive”. Turning to `COc1ccc(C(=O)N2CCC3(CC2)NC(=O)N(c2ccc(F)cc2)N3)cc1OC`, the Potency entry was “inactive”. Turning to `COc1cccc(CN2CCc3c(cc(C(=O)NCCN4CCCCC4)n3C)C2)c1`, the Potency result is “inactive”.

Consider `CCNC(=O)C1C(c2cccc(NC(=O)c3cccc(C)c3)c2)OC(=O)N1Cc1cccc(Cl)c1` (stereo unspecified), for which the Potency entry was “inactive”.

Consider `Cc1nn2c(c1-c1ccccc1-c1ccccc1)N(CC1CC1)CCC2`, for which the Potency is 2.82 µM (active). As for `Cc1noc(C)c1-c1nccc2c(=O)cc(N3CCOCC3)oc12`, the entry is “inactive”; as for `O=C(c1ccoc1)N1CC(Oc2ccc(-c3nc(-c4ccccc4)no3)cc2)C1`, “inactive”. For `O=C(c1ccccc1)N1CCOc2ccc(CN3CCc4ccccc4C3)cc2C1` the value was “inactive”; for `COc1ccc(C(=O)N2CCC3(CC2)OC(=O)N(CC2CC2)C3(C)c2cccnc2)cn1` (stereo unspecified), “inactive”; for `CC(C)CNC(=O)CC(c1ccc(F)cc1F)c1c[nH]c2ccccc12` (stereo unspecified), “inactive”.

On to `Cc1nc(-c2cn(C3CCCN(C(=O)c4cc(F)ccc4F)C3)nn2)no1` (stereo unspecified), for which the Potency result was “inactive”.

Take `CCc1noc(-c2cn(C3CCN(C(=O)c4cccc(OC)c4)C3)nn2)n1` (stereo unspecified): the Potency result was “inactive”. As for `Cc1nn(-c2ccc(C(C)C)cc2)c(C)c1[C@@H]1C=C[C@@H](NC(=O)CC2(CC(=O)O)CCCC2)C1`, the entry is “inactive”; as for `Cc1cnc(CC2CCN(C(=O)c3cccc4[nH]ccc34)CC2)n1CC1CC1`, “inactive”. As for `C(=C\c1ccccc1)/CN1CCN(c2ncncn2)CC1`, the entry is “inactive”; as for `O=c1n(CC2CC2)nc2n1CCC(NS(=O)(=O)c1cccc(F)c1)CC2` (stereo unspecified), “inactive”; as for `O=C(Nc1ccccc1)N1CCCCC1c1noc(COc2ccc(F)cc2)n1` (stereo unspecified), “inactive”. For `CC(=O)NC1(C)CN(Cc2ccc(-c3ccc4c(ccn4C)c3)s2)C1` the value was 8.91 µM (active); for `CCCN1CC(Oc2ccc(-c3noc(C4CC4)n3)cc2)C1`, “inactive”; for `CN1CCCC2(CCN(C(=O)c3cccc(N4CCCC4=O)c3)C2)C1=O` (stereo unspecified), “inactive”.

Consider `COCCN1CC(CO)C2(CCN(Cc3ccc(F)c(Cl)c3)CC2)C1` (stereo unspecified), for which the Potency result is “inactive”. With `Cc1ccc(CC(=O)N2CCC(Cc3nc(-c4cnccn4)no3)CC2)cc1`, the Potency entry is “inactive”.

Consider `Cc1nc(-c2ccncc2)ncc1C(C)Nc1ncnc(C)c1C` (stereo unspecified), for which the Potency was 10 µM (active). As for `COc1ccccc1-c1cc(-c2cn[nH]c2)c2cncn2c1`, the entry is “inactive”. As for `CN(C)C(=O)c1cccnc1OC1CCN(S(=O)(=O)c2ccc3c(c2)CCCC3)C1` (stereo unspecified), the entry is “inactive”. For `CC(=O)N1CCCC(c2nn(-c3ccccc3)c(=O)[nH]2)C1` (stereo unspecified), the Potency result was “inactive”. As for `CC(C)(C)c1csc(NC(=O)c2ccc3c(c2)OCCN(C2CCC2)C3)n1`, the figure is 31.6 µM (active); as for `CN(C)c1cc(N2C[C@@H](CN3CCOCC3)C[C@H](CO)C2)ncn1`, “inactive”.

Take `COc1ccc(C2Cn3nnc(C(=O)N4CCN(C(=O)c5cccc(Cl)c5)CC4)c3CO2)cc1` (stereo unspecified): the Potency is 7.08 µM (active).

Consider `O=C(Nc1cccnc1)c1ccc2c(c1)OCCN(c1ccccc1)C2`, for which the Potency entry was “inactive”. For `COCCN1CCCCCC(O)c2cc(C(=O)Nc3cccc(OC)c3)ccc21` (stereo unspecified) the value was “inactive”. As for `CCCn1cnc2c1CN(S(=O)(=O)Cc1ccccc1)[C@H](C(=O)OC)C2`, the entry is “inactive”. In the case of `COc1ccccc1CNC(=O)CCC[C@@H]1[C@H]2CCCN3CCC[C@@H](CN1C(=O)c1ccccc1)[C@@H]23`, the Potency result was “inactive”. For `O=C(Cc1ccc(F)cc1)N1CCC2(CC1)NC(=O)N(c1ccccc1)N2` the value was “inactive”; for `O=C(Nc1ccccc1)c1nc2c(o1)CCN(Cc1cccc(Cl)c1)CC2`, 11.2 µM (active); for `COc1ccc(CNC(=O)N2CCC3(CC2)CC(N(C(C)=O)C2CC2)CCO3)cc1` (stereo unspecified), “inactive”. As for `Cn1cc(-c2cc(-c3cccnc3)c3cncn3c2)cn1`, the entry is “inactive”; as for `O=C(Nc1ccc(C(F)(F)F)cc1)N[C@@H]1C[C@H](CO)[C@@H](O)[C@H]1O`, “inactive”.

For `O=C(Nc1cccc(Cl)c1)c1cnc2c(c1)N(C(=O)CCc1ccccc1)CCC2`, the Potency result was “inactive”. As for `Cc1c(C(=O)N2CCCn3nc(C(C)O)cc3C2)sc2nc[nH]c(=O)c12` (stereo unspecified), the entry is “inactive”; as for `COc1ccc(C2Cn3nnc(C(=O)N4CCN(C(=O)c5ccc(C)cc5C)CC4)c3CO2)cc1` (stereo unspecified), 14.1 µM (active). As for `Cc1noc(C)c1-c1cnc2[nH]cc(CC(=O)N3CCOCC3)c2c1`, the figure is 22.4 µM (active); as for `CC(=O)N(C1CC1)C1CCOC2(CCN(C(=O)C3(c4ccccc4)CC3)CC2)C1` (stereo unspecified), “inactive”; as for `c1ccc(Nc2cnc3ccc(-n4ccnc4)nn23)cc1`, “inactive”. In the case of `COc1ccc(-c2cc(N3CCCC(NC(=O)c4cc(F)ccc4Cl)C3)n[nH]2)cc1` (stereo unspecified), the Potency entry is “inactive”. On to `COc1ccc(CN2C(=O)CO[C@H]3CN(Cc4ccc5c(c4)OCO5)C[C@H]32)cc1`, for which the Potency was 31.6 µM (active). Regarding `CN(C)c1ccc2ncc(Nc3ccccc3F)n2n1`, the Potency entry is “inactive”. For `O=c1[nH]c(C2CCCN(Cc3ccccn3)C2)nn1-c1ccc(Cl)cc1` (stereo unspecified) the value was 5.01 µM (active); for `Cc1ccc2c(c1)nc1n2[C@@H](CNS(=O)(=O)c2ccccc2)COC1`, 31.6 µM (active); for `CC(C)N1C(=O)OCC12CCN(C(=O)c1ccc(Oc3ccccc3)cc1)C2` (stereo unspecified), “inactive”.

As to `COc1ccccc1C(=O)N1CCC2(CC1)CC(=O)c1ccccc1O2`, the Potency result was “inactive”. As for `COc1ccc(CN2C=C(C(=O)OCc3nc(C)no3)C(C)=NS2(=O)=O)cc1`, the entry is “inactive”; as for `O=C(COc1ccc(F)cc1)NC1CCN(c2cn[nH]c(=O)c2)CC1`, “inactive”. As for `O=C(Nc1ccc(Cl)cc1)c1nc2c(o1)CCN(Cc1ccsc1)CC2`, the figure is 8.91 µM (active); as for `Cc1cccc(-n2nc(-c3c(C)nc4scc(CC(=O)NC(C)C(C)C)n4c3=O)cc2C)c1` (stereo unspecified), “inactive”. As for `CCn1nccc1C(=O)N1CCCCCNC(=O)[C@H]2C[C@H](C(=O)N3CCc4ccccc4C3)C[C@H]21`, the entry is “inactive”; as for `COc1cccc(C(C(=O)O)N2CCN(c3ccccn3)CC2)c1OC` (stereo unspecified), “inactive”.

As for `Cc1nn(Cc2ccccc2)c(C)c1[C@@H]1C=C[C@@H](NC(=O)NC2CCCCC2)C1`, the Potency result was “inactive”. As for `CCc1nc2c(c(-c3ccc(Cl)cc3)n1)CN(CCC(C)C)CC2`, the entry is “inactive”; as for `CCOc1ccc(CN2CCC(N3CCCC(C(=O)NC4CC4)C3)CC2)cc1` (stereo unspecified), “inactive”; as for `COc1ccc(C)cc1NC(=O)Nc1cccc(-c2ccc(N3CCCCC3)nn2)c1`, 10 µM (active).

With `CC(Cn1cncn1)Nc1nc(-c2ccncc2)nc2c1cnn2C` (stereo unspecified), the Potency result is “inactive”. As for `COc1cccc(-c2cc(-c3nc(C4CCOC4)no3)[nH]n2)c1` (stereo unspecified), the entry is “inactive”; as for `Cc1ccc(-c2ncc(C(=O)Nc3ccccc3C)c(-c3ccncc3)n2)cc1`, “inactive”; as for `O=C(c1cccc(F)c1)N1CCCC(CN2CCOCC2)CC1` (stereo unspecified), “inactive”. For `O=C(C1CCOCC1)N1CCOC[C@H](Oc2ccccc2)C1` the value was “inactive”; for `CCCNc1ccc2nnc(C)n2n1`, “inactive”; for `O=C(NCC1CC1)c1nc2c(o1)CCN(Cc1cccc(F)c1F)CC2`, 22.4 µM (active). As for `O=C1NC2(CN([S+](=O)([O-])c3cccc(C(F)(F)F)c3)C2)Oc2ccccc21`, the entry is “inactive”.

As to `Cc1ccc(OCc2nc(C3CCN(C(=O)CCc4nc5ccc(Cl)cc5[nH]4)CC3)no2)cc1`, the Potency was 11.2 µM (active).

`COc1ccccc1Nc1ncc2c(n1)CN(C(=O)COc1ccccc1)CCN2`: the Potency entry was “inactive”.

Turning to `O=C(c1cccc(F)c1)N1CCC(CCOc2ccc(F)cc2)C1` (stereo unspecified), the Potency entry was “inactive”. For `O=C(c1ccc(F)cc1Cl)N1CCC(n2cc(-c3nc(-c4ccccc4)no3)nn2)C1` (stereo unspecified) the value was 3.98 µM (active); for `CC1Oc2ccc(NC(=O)c3ccc([N+](=O)[O-])cc3)cc2CN(Cc2ccccc2)C1=O` (stereo unspecified), “inactive”; for `CC(C)CN[C@H]1[C@H](O)[C@H](O)C[C@@H]1c1ccc(N2CCOCC2)nc1`, “inactive”.

As for `CCOc1ccc(CC(=O)N2CCCC3(C2)Nc2cccnc2NC3=NC2CCCC2)cc1` (stereo unspecified), the Potency result is “inactive”.

In the case of `OC1(Cc2cc(-c3ccccc3)no2)CCN(c2ncncn2)CC1`, the Potency is 3.55 µM (active). For `CC(=O)N1CCC(N2C[C@H](O)C[C@H]2C(=O)NC2CCCCC2)CC1`, the Potency result was “inactive”.

In the case of `COc1ccc(CNC(=O)Cc2c[nH]c3ncc(-c4ccccc4)cc23)cc1OC`, the Potency entry was “inactive”. In the case of `Cc1ccccc1-c1cn[nH]c1C1CCN(C(=O)CCCn2cnnn2)CC1`, the Potency entry was “inactive”. For `Cc1ccc(OCc2nc(C3CCN(C(=O)c4noc(C)c4CN4CCCCC4)CC3)no2)cc1` the value was “inactive”. For `COCC(=O)N1CCCC(c2nc(-c3ccc(C)nn3)no2)C1` (stereo unspecified) the value was “inactive”. For `Cc1cccc(OCC(=O)N2CCN(c3cc(C(F)(F)F)nc(C)n3)CC2)c1` the value was “inactive”; for `COc1cccc(CN2CCN(Cc3ncccc3C)CC2)c1O`, “inactive”. Turning to `O=C(Nc1ccc(Oc2ccccc2)cc1)O[C@@H]1CO[C@H]2[C@@H]1OC[C@@H]2NS(=O)(=O)c1cccs1`, the Potency was 12.6 µM (active). As for `CC(=O)NC1(C)CCN(Cc2cnc(-c3ccc4c(ccn4C)c3)s2)CC1`, the entry is “inactive”; as for `COc1ccc(C)cc1NC(=O)Cn1nc2n(c1=O)CCCC2`, “inactive”; as for `COc1cccc(C(=O)NCC2Cn3cccc3C(=O)N2Cc2ccccc2)c1` (stereo unspecified), “inactive”. As for `O=C(NC(C(=O)N1CCCCC1)C1CCN(C(=O)c2ccc(Cl)cc2)CC1)c1ccccc1` (stereo unspecified), the entry is “inactive”; as for `CCC(=O)N1CCc2oc(C)c(C(=O)NCCN(C)C)c2C1`, “inactive”. As for `Cc1noc(C)c1-c1cc(-c2ccccc2Oc2ccccc2)cn2cncc12`, the figure is 28.2 µM (active); as for `O=C(NC1CCCCC1)N1CCCCCC1c1nc(-c2cccnc2)no1` (stereo unspecified), “inactive”; as for `CCn1c(C2CCCNC2)nn(Cc2noc(-c3ccc(C)cc3)n2)c1=O` (stereo unspecified), “inactive”.

(Values after PubChem BioAssay AID1347048 (National Center for Advancing Translational Sciences (NCATS), 2019).)
